Consider 39 molecules from PubChem BioAssay (Tox21).

Values joined by “and” are separate entries in the source; they are usually repeats but may differ in a detail not shown here. Equal values may be shown once. Results filed as inconclusive are left out. A call without a number means that no potency is given here. Some compounds were tested as several samples or in several runs, with calls that do not always agree. Active and inactive are the calls of the source. Unless noted, calls follow the shape of the dose curve; as a rule, active = well fitted cell-killing curve with a large enough effect in the repeat runs; inconclusive = weak or mixed curves, or effect the other way; inactive = no such curve, though single readings can be large or run the other way.
Potency is read from the fitted curve at half-maximal effect.

One assay in a line: qHTS assay to identify small molecule agonists of the vitamin D receptor (VDR) signaling pathway - cell viability counter screen (AID 743224). Also: nearly all actives have a fitted effect of over 50% in size. The settings on record: VDR-bla HEK293T viability, CellTiter-Glo luminescence, 16 h; series mostly up to 62.6 µM; activity change, negative = cytotoxicity: at the top concentration. Summed up:
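Counter screen for cytotoxicity: VDR-bla cells at 2,000 cells/well, 16 h compound exposure, then CellTiter-Glo luminescence after the beta-lactamase measurement.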
On the technique in general: qHTS replaces the single test concentration by a dilution series.
On to `O=C(O)c1cc(=O)[nH]c(=O)[nH]1`, for which the “activity change, negative = cytotoxicity” value was -7.34% (inactive).

With `C1COCCN1`, the Potency result was “inactive”.

Take `c1ccc2ncccc2c1`: the “activity change, negative = cytotoxicity” value was 12.5% (inactive).

In the case of `CCC/C=C/C=O`, the Potency result is “inactive”.

As to `NCCS(=O)(=O)O`, the Potency entry was “inactive”.

For the molecule `CC(=O)Oc1ccc(C(c2ccc(OC(C)=O)cc2)c2ccccn2)cc1`, the Potency entry is “inactive”.

As to `CN(C)CCCN1c2ccccc2Sc2ccc(Cl)cc21`, the Potency is 21.9 µM (active).

On to `CN1CCOCC1`, for which the Potency result was “inactive”.

For `CNC[C@H](O)c1ccc(O)c(O)c1`, the Potency entry is “inactive”.

Regarding `O=C(O)CCCCCCCCCCCC(=O)O`, the Potency entry is “inactive”.

As for `CC1(C)O[C@@H]2C[C@H]3[C@@H]4C[C@H](F)C5=CC(=O)C=C[C@]5(C)[C@@]4(F)[C@@H](O)C[C@]3(C)[C@]2(C(=O)CO)O1`, the Potency result was “inactive”.

As to `O=[Se](O)O`, the Potency result was “inactive”.

Turning to `CC[C@]12CCCN3CCc4c(n(c5ccccc45)[C@@](O)(C(=O)OC)C1)[C@@H]32`, the Potency entry is “inactive”.

In the case of `COc1ccc(-c2coc3cc(O)cc(O)c3c2=O)cc1`, the “activity change, negative = cytotoxicity” value was -1.16% [at 81.1 µM] (inactive).

Regarding `CC(=O)[C@H]1CC[C@H]2[C@@H]3CC=C4C[C@@H](O)CC[C@]4(C)[C@H]3CC[C@]12C`, the Potency entry is “inactive”.

On to `O=Cc1ccccc1C=O`, for which the “activity change, negative = cytotoxicity” value was 14.3% (inactive).

For the molecule `c1ccc2c(c1)[nH]c1ccccc12`, the Potency entry was “inactive”.

Regarding `Cc1ccc2c(c1)C(=O)OC2=O`, the Potency result is “inactive”.

Regarding `Nc1ccc(N)c(Cl)c1`, the “activity change, negative = cytotoxicity” value was -4.83% (inactive).

Take `CC1(C)OC(=O)NC1=O`: the Potency result is “inactive”.

On to `Nc1ccc2c(c1)C(=O)c1ccccc1C2=O`, for which the Potency result is “inactive”.

In the case of `CC(=O)OC(C)C`, the Potency result is “inactive”.

Consider `ClC/C=C/CCl`, for which the Potency result is “inactive”.

For `Oc1c(Cl)ccc(Cl)c1Cl`, the Potency entry is “inactive”.

With `CC/C(=C(/CC)c1ccc(O)cc1)c1ccc(O)cc1`, the Potency was 24.3 µM (active).

On to `C=CCNCC=C`, for which the Potency entry was “inactive”.

In the case of `CCCN1C=CN(C)C1`, the Potency result is “inactive”.

Regarding `CCCOCCO`, the Potency result is “inactive”.

For the molecule `C=CC(C)(O)CCC=C(C)C` (stereo not drawn), the Potency entry was “inactive”.

For the molecule `[Na+]`, the Potency result was “inactive”.

For `CCO[Si](CCCNC(N)=O)(OCC)OCC`, the Potency entry was “inactive”.

On to `NCCOCCO`, for which the Potency result is “inactive”.

As to `COC(=O)c1ccc(C)cc1`, the Potency entry was “inactive”.

For `CC(C)[N+](C)(CCOC(=O)C1c2ccccc2Oc2ccccc21)C(C)C`, the Potency entry is “inactive”.

As for `CCCCCCOCCOCCO`, the Potency entry is “inactive”.

`Cc1ccc(/C(=C\CN2CCCC2)c2ccccn2)cc1`: the Potency entry is “inactive”.

Consider `COC(=O)C(C)Oc1ccc(Oc2ncc(C(F)(F)F)cc2Cl)cc1` (stereo not drawn), for which the Potency entry is “inactive”.

A short description of the next assay: qHTS assay to identify small molecule antagonists of the vitamin D receptor (VDR) signaling pathway - cell viability counter screen (AID 743225). Also: nearly all actives have a fitted effect of over 50% in size. The conditions noted are these: VDR-bla HEK293T viability, CellTiter-Glo luminescence, 16 h; series mostly up to 61 µM; viability change, negative = cytotoxic: at the top concentration. Put shortly:
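HEK293T VDR-bla; cpd + 1a,25-(OH)2D3 3 nM final, 16 h 37C/5% CO2; B/G FRET substrate 2 h RT; then CellTiter-Glo 30 min RT, luminescence.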
Consider `O=C(O)c1cc(=O)[nH]c(=O)[nH]1`, for which the Potency entry is “inactive”.

Regarding `C1COCCN1`, the Potency result is “inactive”.

As to `c1ccc2ncccc2c1`, the Potency result was “inactive”.

Regarding `CCC/C=C/C=O`, the Potency entry was “inactive”.

With `NCCS(=O)(=O)O`, the Potency result is “inactive”.

On to `CC(=O)Oc1ccc(C(c2ccc(OC(C)=O)cc2)c2ccccn2)cc1`, for which the Potency entry is “inactive”.

In the case of `CN(C)CCCN1c2ccccc2Sc2ccc(Cl)cc21`, the Potency is 24.5 µM (active) and inactive.

With `CN1CCOCC1`, the Potency entry is “inactive”.

In the case of `CNC[C@H](O)c1ccc(O)c(O)c1`, the Potency entry is “inactive”.

`O=C(O)CCCCCCCCCCCC(=O)O`: the Potency entry was “inactive”.

For `CC1(C)O[C@@H]2C[C@H]3[C@@H]4C[C@H](F)C5=CC(=O)C=C[C@]5(C)[C@@]4(F)[C@@H](O)C[C@]3(C)[C@]2(C(=O)CO)O1`, the Potency entry is “inactive”.

Turning to `O=[Se](O)O`, the “viability change, negative = cytotoxic” value is 7.42% [at 28.5 µM] (inactive).

Consider `CC[C@]12CCCN3CCc4c(n(c5ccccc45)[C@@](O)(C(=O)OC)C1)[C@@H]32`, for which the Potency entry was “inactive”.

Regarding `COc1ccc(-c2coc3cc(O)cc(O)c3c2=O)cc1`, the Potency result was “inactive”.

For `CC(=O)[C@H]1CC[C@H]2[C@@H]3CC=C4C[C@@H](O)CC[C@]4(C)[C@H]3CC[C@]12C`, the Potency entry is “inactive”.

With `O=Cc1ccccc1C=O`, the Potency is 21.9 µM (active) and inactive.

In the case of `c1ccc2c(c1)[nH]c1ccccc12`, the Potency result was “inactive”.

In the case of `Cc1ccc2c(c1)C(=O)OC2=O`, the Potency result is “inactive”.

Turning to `Nc1ccc(N)c(Cl)c1`, the “viability change, negative = cytotoxic” value was 10% (inactive).

For the molecule `CC1(C)OC(=O)NC1=O`, the Potency result was “inactive”.

As to `Nc1ccc2c(c1)C(=O)c1ccccc1C2=O`, the Potency result is “inactive”.

With `CC(=O)OC(C)C`, the “viability change, negative = cytotoxic” value was 22.1% (inactive).

Consider `ClC/C=C/CCl`, for which the Potency result is “inactive”.

As for `Oc1c(Cl)ccc(Cl)c1Cl`, the “viability change, negative = cytotoxic” value is -12.6% (inactive).

As for `CC/C(=C(/CC)c1ccc(O)cc1)c1ccc(O)cc1`, the Potency result is “inactive”.

Consider `C=CCNCC=C`, for which the Potency entry was “inactive”.

Take `CCCN1C=CN(C)C1`: the Potency entry is “inactive”.

As to `CCCOCCO`, the “viability change, negative = cytotoxic” value is -6.92% (inactive).

As for `C=CC(C)(O)CCC=C(C)C` (stereo not drawn), the Potency result was “inactive”.

For the molecule `[Na+]`, the Potency entry is “inactive”.

For the molecule `CCO[Si](CCCNC(N)=O)(OCC)OCC`, the Potency result is “inactive”.

Turning to `NCCOCCO`, the Potency entry was “inactive”.

On to `COC(=O)c1ccc(C)cc1`, for which the Potency entry was “inactive”.

As for `CC(C)[N+](C)(CCOC(=O)C1c2ccccc2Oc2ccccc21)C(C)C`, the Potency entry was “inactive”.

For the molecule `CCCCCCOCCOCCO`, the Potency entry was “inactive”.

Take `Cc1ccc(/C(=C\CN2CCCC2)c2ccccn2)cc1`: the Potency result was “inactive”.

In the case of `COC(=O)C(C)Oc1ccc(Oc2ncc(C(F)(F)F)cc2Cl)cc1` (stereo not drawn), the Potency result was “inactive”.

A short description of another assay: qHTS assay to identify small molecule agonists of the NFkB signaling pathway - cell viability counter screen (AID 1159515; calls by dose curve; also: nearly all actives have a fitted effect of over 55% in size). The settings on record: NFkB-bla ME-180 viability, CellTiter-Glo luminescence, 5 h; series mostly up to 61 µM; activity, negative = cytotoxic: at the top concentration. Put shortly: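 Counter screen run alongside the NFkB-bla agonist assay: ME-180 reporter cells exposed to compounds for 5 hr, then lysed with CellTiter-Glo in the same wells. Luminescence, read after 30 min, reflects viable cells.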
Consider `O=C(O)c1cc(=O)[nH]c(=O)[nH]1`, for which the Potency entry was “inactive”.

Turning to `C1COCCN1`, the Potency result was “inactive”.

`c1ccc2ncccc2c1`: the Potency result is “inactive”.

With `CCC/C=C/C=O`, the Potency result was “inactive”.

For `NCCS(=O)(=O)O`, the Potency entry is “inactive”.

With `CC(=O)Oc1ccc(C(c2ccc(OC(C)=O)cc2)c2ccccn2)cc1`, the Potency was 546 nM (active) and 1.07 µM (active).

As for `CN(C)CCCN1c2ccccc2Sc2ccc(Cl)cc21`, the Potency was 54.9 µM (active) and inactive.

As for `CN1CCOCC1`, the Potency result is “inactive”.

Regarding `CNC[C@H](O)c1ccc(O)c(O)c1`, the Potency entry was “inactive”.

Turning to `C=C[C@H]1CN2CC[C@H]1C[C@H]2[C@H](O)c1ccnc2ccc(OC)cc12`, the Potency result is “inactive”.

With `O=C(O)CCCCCCCCCCCC(=O)O`, the Potency result is “inactive”.

With `CC1(C)O[C@@H]2C[C@H]3[C@@H]4C[C@H](F)C5=CC(=O)C=C[C@]5(C)[C@@]4(F)[C@@H](O)C[C@]3(C)[C@]2(C(=O)CO)O1`, the Potency entry is “inactive”.

For `O=[Se](O)O`, the Potency entry is “inactive”.

In the case of `CC[C@]12CCCN3CCc4c(n(c5ccccc45)[C@@](O)(C(=O)OC)C1)[C@@H]32`, the Potency entry was “inactive”.

On to `COc1ccc(-c2coc3cc(O)cc(O)c3c2=O)cc1`, for which the Potency entry was “inactive”.

For the molecule `CC(=O)[C@H]1CC[C@H]2[C@@H]3CC=C4C[C@@H](O)CC[C@]4(C)[C@H]3CC[C@]12C`, the Potency entry is “inactive”.

With `O=Cc1ccccc1C=O`, the Potency result is “inactive”.

As for `c1ccc2c(c1)[nH]c1ccccc12`, the Potency entry is “inactive”.

As to `Cc1ccc2c(c1)C(=O)OC2=O`, the Potency result is “inactive”.

Consider `Nc1ccc(N)c(Cl)c1`, for which the Potency entry is “inactive”.

For `CC1(C)OC(=O)NC1=O`, the Potency entry was “inactive”.

Regarding `Nc1ccc2c(c1)C(=O)c1ccccc1C2=O`, the Potency result was “inactive”.

Consider `CC(=O)OC(C)C`, for which the Potency entry was “inactive”.

For `ClC/C=C/CCl`, the Potency entry was “inactive”.

`Oc1c(Cl)ccc(Cl)c1Cl`: the Potency entry is “inactive”.

`CC/C(=C(/CC)c1ccc(O)cc1)c1ccc(O)cc1`: the Potency result is “inactive”.

For `C=CCNCC=C`, the Potency result is “inactive”.

With `CCCN1C=CN(C)C1`, the Potency entry is “inactive”.

For the molecule `Oc1ccc(C(c2ccc(O)cc2)C(Cl)(Cl)Cl)cc1`, the Potency entry was “inactive”.

For `CCCOCCO`, the Potency entry was “inactive”.

With `C=CC(C)(O)CCC=C(C)C` (stereo not drawn), the Potency result was “inactive”.

Regarding `[Na+]`, the Potency entry is “inactive”.

For `CCO[Si](CCCNC(N)=O)(OCC)OCC`, the Potency result was “inactive”.

As to `NCCOCCO`, the Potency entry is “inactive”.

For the molecule `COC(=O)c1ccc(C)cc1`, the Potency entry was “inactive”.

Consider `CC(C)[N+](C)(CCOC(=O)C1c2ccccc2Oc2ccccc21)C(C)C`, for which the Potency result was “inactive”.

`CCCCCCOCCOCCO`: the Potency entry is “inactive”.

Turning to `Cc1ccc(/C(=C\CN2CCCC2)c2ccccn2)cc1`, the Potency result is “inactive”.

On to `COC(=O)C(C)Oc1ccc(Oc2ncc(C(F)(F)F)cc2Cl)cc1` (stereo not drawn), for which the Potency entry is “inactive”.
